# According to PubChem BioAssay (NCATS):
# Results filed as inconclusive are left out. Entries that show only a call come without a potency. A number with no mark means an inactive call. Calls of active or inactive are those of the source. The call rests on the fitted dose curve; in most records, active means well fitted inhibition curve with a large enough effect; inconclusive means small, poorly fitted or top-dose-only effect; inactive means flat fitted curve, though single readings scatter.
# Tested on: KB-3-1
# Test: Cytotoxic Profiling of Annotated Libraries Using Quantitative High-Throughput Screening (AID 1296008); further: potency means the concentration at half of the fitted maximal effect
# Settings: Five cell lines viability, CellTiter-Glo ATP luminescence, 48-72 h; max response: active compounds read low
# Summary of the method: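 Cytotoxicity was measured as CellTiter-Glo ATP luminescence, read after 10 min at room temperature. Compound treatment of the cells lasted 48 or 72 hr at 37 degrees Celsius in a qHTS format.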
# Further: nearly all actives have a fitted effect of over 60% in size.
Structure (SMILES),max response [%],Potency
C1CCc2nnnn2CC1,18.9,–
CC1(C)CCC(NC(=O)[C@@H](N)CCC(=O)O)CC1,5,–
Nc1cc(Cl)c(NC2=NCCN2)c(Cl)c1,-1.36,–
C[C@@H]1CN(CCCn2c3ccccc3c3ccccc32)C[C@H](C)N1,0.54,–
CC1=C(C(=O)OC(C)C)C(c2cccc([N+](=O)[O-])c2)C(C(=O)OC2CN(C(c3ccccc3)c3ccccc3)C2)=C(N)N1 (configuration not stated),–,18.4 µM (active)
COC(=O)[C@H]1[C@H]2C[C@H]3c4[nH]c5ccccc5c4CCN3C[C@H]2CC[C@@H]1O,-10.9,–
O=C(O)c1cc2cc(Cc3cccnc3)ccc2o1,4.6,–
Nc1ccc(C(=O)Nc2ccccc2N)cc1,-27.7,–
N[C@H](CO)C(=O)O,-2.03,–
CNCCC=C1c2ccccc2CCc2ccccc21,-9.12,–
CC(C)COC(=O)OCN1C(=O)CN(CCN2CC(=O)N(COC(=O)OCC(C)C)C(=O)C2)CC1=O,6.86,–
O=C1CCC(c2ccc(-n3ccnc3)cc2)=NN1,11.9,–
CCCCCCCCCCOCC(O)CN (configuration not stated),-10.6,–
N[C@@H](Cc1cnc[nH]1)C(=O)O,2.19,–
CC(C)(C)CC(C)(C)c1ccc(O)c(Cc2ccc(Cl)cc2Cl)c1,-6.63,–
C[C@@H]1C(=O)NC2=Nc3cccc(Cl)c3CN21,-2.45,–
C[N+]1(CCCCC[N+]2(C)CCCC2)CCCC1,15,–

# Tested on: HACAT
# Test: qHTS assay to identify novel small-molecules to repurpose for Merkel cell carcinoma treatment (AID 1296009)
# Settings: MCC and control cell lines, CellTiter-Glo viability, 72 h; at 44.8 µM (top of the series) unless noted
# Summary of the method: (§1)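 72 hr, 37 degree celsius; NPC 8-pt / MIPE 11-pt dose response; compound pinned in DMSO; CellTiter-Glo, 10 min RT, luminescence; normalized to no-cell and DMSO controls.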
row,Structure (SMILES),outcome
1,CC(=O)Oc1ccc(C(=C2CCCCC2)c2ccc(OC(C)=O)cc2)cc1,inactive
2,Cc1ccnc(NS(=O)(=O)c2ccc(N)cc2)n1,inactive
3,CO/N=C1\CN(c2nc3c(cc2F)c(=O)c(C(=O)O)cn3C2CC2)CC1CN (configuration not stated),inactive
4,NCCC(O)(P(=O)(O)O)P(=O)(O)O,inactive
5,CCCC(=O)Nc1ccc(OCC(O)CNC(C)C)c(C(C)=O)c1 (configuration not stated),inactive
6,NCCc1ccn[nH]1,inactive
7,COc1ccc(OC)c(C(O)CNC(=O)CN)c1 (configuration not stated),inactive
8,CC(=O)CC(c1ccc([N+](=O)[O-])cc1)c1c(O)c2ccccc2oc1=O (configuration not stated),inactive
9,Nc1ccc(C(=O)O)cc1,inactive
10,CCCCC1=NC2(CCCC2)C(=O)N1Cc1ccc(-c2ccccc2-c2nn[nH]n2)cc1,inactive
11,N[C@@H](CCC(=O)N[C@@H](CS)C(=O)NCC(=O)O)C(=O)O,inactive [at 17.4 µM]
12,CCOC(=O)/C=C(C)/C=C/C=C(C)/C=C/c1c(C)cc(OC)c(C)c1C,inactive

# Tested on: HEK293T
# Test: as above
# Settings: MCC and control cell lines, CellTiter-Glo viability, 72 h; at 44.8 µM (top of the series) unless noted
# Summary of the method: as §1
row,Structure (SMILES),outcome
1,Cc1ccnc(NS(=O)(=O)c2ccc(N)cc2)n1,inactive
2,CC[C@@H](CO)NCCN[C@@H](CC)CO,inactive
3,CC1=C(C(=O)O)N2C(=O)[C@@H](NC(=O)[C@H](N)c3ccc(O)cc3)[C@H]2SC1,inactive
4,CCN1CCC[C@H]1CNC(=O)c1c(OC)ccc(Br)c1OC,inactive
5,CC(=O)OCC(=O)NCCCOc1cccc(CN2CCCCC2)c1,inactive
6,Nc1nc2ncc(CNc3ccc(C(=O)N[C@@H](CCC(=O)O)C(=O)O)cc3)nc2c(=O)[nH]1,inactive
7,Nc1ccc(C(=O)O)cc1,inactive
8,CCCCC1=NC2(CCCC2)C(=O)N1Cc1ccc(-c2ccccc2-c2nn[nH]n2)cc1,inactive

# Tested on: MCC-13
# Test: as above
# Settings: MCC and control cell lines, CellTiter-Glo viability, 72 h; series mostly up to 46 µM
# Summary of the method: as §1
row,Structure (SMILES),Potency
1,CC(=O)Oc1ccc(C(=C2CCCCC2)c2ccc(OC(C)=O)cc2)cc1,inactive
2,Cc1ccnc(NS(=O)(=O)c2ccc(N)cc2)n1,inactive
3,CO/N=C1\CN(c2nc3c(cc2F)c(=O)c(C(=O)O)cn3C2CC2)CC1CN (configuration not stated),inactive
4,NCCC(O)(P(=O)(O)O)P(=O)(O)O,inactive
5,CC[C@@H](CO)NCCN[C@@H](CC)CO,inactive
6,CCCC(=O)Nc1ccc(OCC(O)CNC(C)C)c(C(C)=O)c1 (configuration not stated),inactive
7,CC1=C(C(=O)O)N2C(=O)[C@@H](NC(=O)[C@H](N)c3ccc(O)cc3)[C@H]2SC1,inactive
8,NCCc1ccn[nH]1,inactive
9,COc1ccc(OC)c(C(O)CNC(=O)CN)c1 (configuration not stated),inactive
10,CC(=O)CC(c1ccc([N+](=O)[O-])cc1)c1c(O)c2ccccc2oc1=O (configuration not stated),inactive
11,CCN1CCC[C@H]1CNC(=O)c1c(OC)ccc(Br)c1OC,inactive
12,CC(=O)OCC(=O)NCCCOc1cccc(CN2CCCCC2)c1,inactive
13,Nc1nc2ncc(CNc3ccc(C(=O)N[C@@H](CCC(=O)O)C(=O)O)cc3)nc2c(=O)[nH]1,inactive
14,Nc1ccc(C(=O)O)cc1,inactive
15,CCCCC1=NC2(CCCC2)C(=O)N1Cc1ccc(-c2ccccc2-c2nn[nH]n2)cc1,inactive
16,N[C@@H](CCC(=O)N[C@@H](CS)C(=O)NCC(=O)O)C(=O)O,inactive
17,CCOC(=O)/C=C(C)/C=C/C=C(C)/C=C/c1c(C)cc(OC)c(C)c1C,inactive

# Tested on: MCC-26
# Test: as above
# Settings: MCC and control cell lines, CellTiter-Glo viability, 72 h; series mostly up to 46 µM
# Summary of the method: as §1
row,Structure (SMILES),Potency
1,CC(=O)Oc1ccc(C(=C2CCCCC2)c2ccc(OC(C)=O)cc2)cc1,inactive
2,Cc1ccnc(NS(=O)(=O)c2ccc(N)cc2)n1,inactive
3,CO/N=C1\CN(c2nc3c(cc2F)c(=O)c(C(=O)O)cn3C2CC2)CC1CN (configuration not stated),inactive
4,NCCC(O)(P(=O)(O)O)P(=O)(O)O,inactive
5,CC[C@@H](CO)NCCN[C@@H](CC)CO,inactive
6,CC1=C(C(=O)O)N2C(=O)[C@@H](NC(=O)[C@H](N)c3ccc(O)cc3)[C@H]2SC1,inactive
7,NCCc1ccn[nH]1,inactive
8,CCN1CCC[C@H]1CNC(=O)c1c(OC)ccc(Br)c1OC,inactive
9,CC(=O)OCC(=O)NCCCOc1cccc(CN2CCCCC2)c1,inactive
10,Nc1nc2ncc(CNc3ccc(C(=O)N[C@@H](CCC(=O)O)C(=O)O)cc3)nc2c(=O)[nH]1,inactive
11,CCCCCCCCCCOCC(O)CN (configuration not stated),inactive
12,Nc1ccc(C(=O)O)cc1,inactive
13,CCCCC1=NC2(CCCC2)C(=O)N1Cc1ccc(-c2ccccc2-c2nn[nH]n2)cc1,inactive
